Data: PubChem BioAssay (NCATS)
Records with an inconclusive call do not appear. A number with no mark means an inactive call. Active and inactive are the calls of the source. The call rests on the fitted dose curve; in most records, active means well fitted inhibition curve with a large enough effect; inconclusive means small, poorly fitted or top-dose-only effect; inactive means flat fitted curve, though single readings scatter.

Assay: P-glycoprotein substrates identified in KB-8-5-11 adenocarcinoma cell line, qHTS therapeutic library screen (AID 1346987); further: nearly all actives have a fitted effect of over 65% in size
Conditions: KB-8-5-11 (P-gp overexpressing) viability, CellTiter-Glo, 72 h; series mostly up to 44.5 µM; activity change, negative = cytotoxicity: at the top concentration
How it was run: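 In this qHTS, P-gp-rich KB-8-5-11 cells received library compounds across a concentration range. Viability was quantified by luminescence after 72 h at 37 degree C.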
On the % scale 0 is the no-effect control and ±100 the full control effect; potency means the concentration at half of the fitted maximal effect.

SMILES | Potency | activity change, negative = cytotoxicity | outcome
Cc1ccc(C)c(NS(=O)(=O)c2cc(C(=O)Nc3ccccc3-c3ccccc3)ccc2C)c1 | 16.4 µM (active) | – | –
Cc1csc(N(C(=O)CSc2ccc(-c3ccccc3)nn2)C2CC2)n1 | – | -21.8% | –
C/C=C(\C)C(=O)O[C@H]1C[C@](C)(O)[C@H]2CC=C(C)[C@H]2[C@@H]2OC(=O)[C@H](C)[C@H]21 | – | -20.4% | –
CC1=C(C(=O)OC2CCCCC2)C(c2ccc([N+](=O)[O-])cc2)C2=C(CC(C)(C)CC2=O)N1 (centres undefined) | – | – | inactive
C=C1CCC[C@]2(C)CC/C(=C(/CO)C(=O)OC)C[C@@H]12 | – | -1.04% | –
C=CC(C)(C)C12CC3C(=O)N4C(CC5(C(C)(C)C=C)c6ccccc6NC45)C(=O)N3C1Nc1ccccc12 (centres undefined) | – | -12% [at 17.3 µM] | –
C/C(=C(\CCOC(=O)c1ccccc1)SS/C(CCOC(=O)c1ccccc1)=C(/C)N(C=O)Cc1cnc(C)nc1N)N(C=O)Cc1cnc(C)nc1N | – | -1.98% | –
CCC(C)C(C(=O)OCC[N+](C)(CC)CC)c1ccccc1 (centres undefined) | – | -0.686% | –
CCn1c(=O)n([C@H]2CCCN(c3nccc(-c4cc5ccccc5o4)n3)C2)c2ccccc21 | – | -13% | –
CCOc1nc(NC(=O)Cc2cc(OC)ccc2OC)cc(N)c1C#N | – | -16.3% | –
O=C(Nc1ccc(N(Cc2ccsc2)C(=O)Cn2nnc3ccccc32)cc1)C1CC1 | – | -25.3% | –
CC[C@@H](Nc1c(Nc2cccc(C(=O)N(C)C)c2O)c(=O)c1=O)c1cc(C(C)C)co1 | – | 6.94% | –
CC(C)C[C@@H](C(=O)N[C@@H](Cc1ccc(OCc2ccccc2)cc1)C(=O)NC(C)(C)C)N(C)Cc1ccc(C(C)(C)C)cc1 | – | -26.2% | –
CCN(CC)c1ccc(C(=C2C=CC(=[N+](CC)CC)C=C2)c2ccccc2)cc1 | 4.61 µM (active) | – | –
CC(C)CCCCC(=O)N[C@@H](CO)C(=O)N[C@@H](CC(C)C)C(=O)[C@@]1(CO)CO1 | – | 9.93% | –
C=C1C(=O)O[C@@H]2[C@H]1CC(=O)[C@H](C)[C@@](O)(C(=O)/C=C/C)[C@H]2OC(=O)C(C)CC (some centres undefined) | 5.7 µM (active) | – | –
CO[C@@H]1[C@@H](O[C@@H]2O[C@H](C)[C@@H](O[C@H]3C[C@@](C)(O)[C@@H](OC(=O)CC(C)C)[C@H](C)O3)[C@H](N(C)C)[C@H]2O)[C@@H](CC=O)C[C@@H](C)[C@@H](O)/C=C/C=C/C[C@@H](C)OC(=O)C[C@H]1O | inactive | – | –
CC[C@H]1CN(c2nc(N)c(C(N)=O)nc2Cl)CCN1C1CCN(Cc2ccc(Cl)cc2)CC1 | – | -25.6% | –
C=CC(C)(O)CC/C=C(\C)C(=O)OC1C(O)C(CO)OC(OC(=O)C23CCC(C)(C)CC2C2=CCC4C5(C)CCC(OC6OC(COC7OCC(OC(C)=O)C(O)C7OC7OC(COC(C)=O)C(O)C(O)C7OC(C)=O)C(O)C(O)C6OC6OCC(O)C(O)C6O)C(C)(C)C5CCC4(C)C2(C)C(O)C3O)C1OC1OCC(OC2OCC(O)C(OC3OCC(O)C(O)C3O)C2O)C(O)C1O (centres undefined) | – | -2.64% [at 5.11 µM] | –
N#Cc1ccc(COC[C@H]2O[C@@H](n3c(NCc4ccc(Cl)c(Cl)c4)nc4c(N)ncnc43)[C@H](O)[C@@H]2O)cc1 | – | – | inactive [at 17.3 µM]

SMILES | Potency | activity change, negative = cytotoxicity | outcome
COc1cc(NC(=O)c2cc(C3CC3)on2)c(OC)cc1Cl | – | -4.84% | –
CS(=O)(=O)NC(=O)CCC/C=C\C[C@H]1C(=O)C[C@@H](O)[C@@H]1/C=C/[C@H](O)COc1ccccc1 | – | 9.18% | –
CC(C)(C)C1CCN(C(=O)n2ncc(C(O)(c3ccccc3)c3ccccc3)n2)CC1 | 20.6 µM (active) | – | –
CC(C)NC(=O)N1CC[C@H](N=C2Nc3cc(F)ccc3N(CC(F)F)c3ccc(Cl)cc32)C1 | – | -19.3% [at 9.29 µM] | –
COc1ccccc1OCCNCC(O)CCOc1cccc2[nH]c3ccccc3c12 (centres undefined) | 18.4 µM (active) | – | –
CCOC(=O)COc1ccc2c(=O)cc(-c3ccccc3)oc2c1 | inactive | – | –
CCCCCCOC(=O)/N=C(\N)c1ccc(NCc2nc3cc(C(=O)N(CCC(=O)OCC)c4ccccn4)ccc3n2C)cc1 | – | -16.8% | –
CNc1cc2[nH]c(=O)n(-c3ccc(NC(=O)NS(=O)(=O)c4ccc(Cl)s4)cc3)c(=O)c2cc1F | – | 4.6% | –
Clc1ccc(Nc2nc3ccccc3c3nc(C4CCCCC4)[nH]c23)cc1Cl | 16.4 µM (active) | – | –
c1ccc(-c2ccc(CNc3nc(-c4ccccn4)nnc3-c3ccccc3)cc2)cc1 | 4.61 µM (active) | – | –
CC(=O)OC1CC(C)(C(=O)O)CC2C3=CC(=O)C4C5(C)CCC(OC6OC(C(=O)O)C(O)C(O)C6OC6OC(C(=O)O)C(O)C(O)C6O)C(C)(C)C5CCC4(C)C3(C)CCC12C (centres undefined) | – | 0.92% [at 9.29 µM] | –
C=C1C(=O)OC2/C=C(\C)CC/C=C(\C)CC(OC(C)=O)C12 (centres undefined) | – | -23.1% | –
C[C@H]1CO[C@@H]2Cn3cc(C(=O)NCc4ccc(F)cc4F)c(=O)c(O)c3C(=O)N12 | – | -20.1% | –
CC(NC(=O)Cc1cc(F)cc(F)c1)C(=O)NC1C(=O)N(C)c2ccccc2-c2ccccc21 (centres undefined) | 14.6 µM (active) | – | –
Cc1nnc(C[C@@H]2C=C(c3ccc(Cl)cc3)c3ccccc3-n3c(C)nnc32)o1 | 2.59 µM (active) | – | –
CC(C)(C)c1ccc(C(=O)Nc2cc(Cl)c(Br)cc2C(=O)O)cc1 | 10.3 µM (active) | – | –
N[C@@H]1c2cccnc2[C@H](OC(=O)N2CCC(n3c(=O)[nH]c4ncccc43)CC2)CC[C@H]1c1cccc(F)c1F | – | -12.1% | –
CCC(CC)Nc1nc(C)c(-c2ccc(OC(F)(F)F)cc2OC)nc1OC | – | -0.463% | –
C=C1CO[C@@]2(O[C@H]3CC4C5CC=C6C[C@@H](O)C[C@@H](O[C@@H]7OC[C@H](O)[C@H](O[C@@H]8OC[C@@H](O)[C@H](O)[C@H]8O)[C@H]7O[C@@H]7O[C@@H](C)[C@H](OC(C)=O)[C@@H](OC(C)=O)[C@H]7OC(C)=O)[C@]6(C)C5CC[C@]4(C)[C@@H]3[C@@H]2C)[C@@H](O)[C@H]1OC1OC(C)C(O)C(O)C1O (some centres undefined) | – | – | inactive [at 9.29 µM]
